Columns and labels:
[1] = target: T1, Serine/threonine-protein kinase TBK1 (Homo sapiens) (UniProt Q9UHD2); conditions: at 10 µM
T1 sequence (whole entry): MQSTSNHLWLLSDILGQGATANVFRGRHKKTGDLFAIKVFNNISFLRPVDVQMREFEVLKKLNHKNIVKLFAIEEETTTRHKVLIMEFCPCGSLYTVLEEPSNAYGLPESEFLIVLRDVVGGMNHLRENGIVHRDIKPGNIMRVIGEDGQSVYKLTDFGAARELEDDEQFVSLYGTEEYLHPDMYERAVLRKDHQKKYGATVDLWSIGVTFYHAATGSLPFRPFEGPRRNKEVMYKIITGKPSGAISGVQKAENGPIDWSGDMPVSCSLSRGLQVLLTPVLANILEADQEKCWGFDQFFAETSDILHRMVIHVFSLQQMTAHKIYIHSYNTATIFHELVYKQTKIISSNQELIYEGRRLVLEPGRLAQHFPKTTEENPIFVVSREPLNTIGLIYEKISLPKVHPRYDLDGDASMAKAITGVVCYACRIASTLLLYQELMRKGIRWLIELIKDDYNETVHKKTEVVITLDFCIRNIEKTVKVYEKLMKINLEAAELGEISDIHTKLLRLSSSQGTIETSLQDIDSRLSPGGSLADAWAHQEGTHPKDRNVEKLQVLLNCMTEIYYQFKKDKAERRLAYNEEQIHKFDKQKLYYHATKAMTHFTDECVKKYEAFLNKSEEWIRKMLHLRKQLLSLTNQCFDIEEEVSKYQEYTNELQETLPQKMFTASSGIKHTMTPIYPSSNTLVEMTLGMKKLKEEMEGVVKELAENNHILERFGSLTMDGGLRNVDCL

[2] = target: T2, TGF-beta receptor type-1 (Homo sapiens) (UniProt P36897); conditions: at 1 µM
T2 sequence (whole entry): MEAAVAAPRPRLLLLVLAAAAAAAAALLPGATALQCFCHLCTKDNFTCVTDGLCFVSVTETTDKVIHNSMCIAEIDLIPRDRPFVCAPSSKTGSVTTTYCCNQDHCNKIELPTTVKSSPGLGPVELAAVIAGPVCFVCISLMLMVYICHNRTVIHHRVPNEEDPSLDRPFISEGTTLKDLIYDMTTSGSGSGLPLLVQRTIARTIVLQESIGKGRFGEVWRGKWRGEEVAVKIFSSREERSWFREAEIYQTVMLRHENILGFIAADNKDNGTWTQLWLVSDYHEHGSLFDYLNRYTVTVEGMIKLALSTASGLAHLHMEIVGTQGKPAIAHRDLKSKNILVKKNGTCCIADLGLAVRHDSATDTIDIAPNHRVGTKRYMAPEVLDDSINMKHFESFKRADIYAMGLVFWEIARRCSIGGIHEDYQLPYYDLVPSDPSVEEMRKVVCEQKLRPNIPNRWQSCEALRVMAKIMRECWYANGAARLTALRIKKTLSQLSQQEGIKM

[3] = target: T2, TGF-beta receptor type-1 (Homo sapiens); conditions: at 10 µM
[4] = target: Insulin-like growth factor 1 receptor (Homo sapiens) (UniProt P08069); conditions: at 1 µM
Insulin-like growth factor 1 receptor (Homo sapiens), sequence (P08069 31-736 limits assumed): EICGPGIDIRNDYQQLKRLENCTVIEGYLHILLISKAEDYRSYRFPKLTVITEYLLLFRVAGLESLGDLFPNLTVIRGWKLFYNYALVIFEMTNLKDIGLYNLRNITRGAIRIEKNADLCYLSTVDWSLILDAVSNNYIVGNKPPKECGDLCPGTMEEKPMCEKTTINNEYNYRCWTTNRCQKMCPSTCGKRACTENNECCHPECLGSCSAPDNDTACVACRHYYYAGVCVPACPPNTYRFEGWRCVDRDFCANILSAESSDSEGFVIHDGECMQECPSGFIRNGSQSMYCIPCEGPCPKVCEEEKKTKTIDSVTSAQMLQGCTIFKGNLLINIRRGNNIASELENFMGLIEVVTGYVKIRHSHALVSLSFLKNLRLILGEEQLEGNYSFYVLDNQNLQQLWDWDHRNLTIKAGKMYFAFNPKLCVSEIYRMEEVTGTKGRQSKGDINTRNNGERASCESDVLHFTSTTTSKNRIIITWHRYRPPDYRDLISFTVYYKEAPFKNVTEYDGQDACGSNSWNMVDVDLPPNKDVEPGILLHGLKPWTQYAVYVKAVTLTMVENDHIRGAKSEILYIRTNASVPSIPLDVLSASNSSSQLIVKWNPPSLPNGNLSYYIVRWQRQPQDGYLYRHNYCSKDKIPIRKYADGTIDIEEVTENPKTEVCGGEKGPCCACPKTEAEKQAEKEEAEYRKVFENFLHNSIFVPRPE
Insulin-like growth factor 1 receptor (Homo sapiens), sequence (P08069 741-1367 limits assumed): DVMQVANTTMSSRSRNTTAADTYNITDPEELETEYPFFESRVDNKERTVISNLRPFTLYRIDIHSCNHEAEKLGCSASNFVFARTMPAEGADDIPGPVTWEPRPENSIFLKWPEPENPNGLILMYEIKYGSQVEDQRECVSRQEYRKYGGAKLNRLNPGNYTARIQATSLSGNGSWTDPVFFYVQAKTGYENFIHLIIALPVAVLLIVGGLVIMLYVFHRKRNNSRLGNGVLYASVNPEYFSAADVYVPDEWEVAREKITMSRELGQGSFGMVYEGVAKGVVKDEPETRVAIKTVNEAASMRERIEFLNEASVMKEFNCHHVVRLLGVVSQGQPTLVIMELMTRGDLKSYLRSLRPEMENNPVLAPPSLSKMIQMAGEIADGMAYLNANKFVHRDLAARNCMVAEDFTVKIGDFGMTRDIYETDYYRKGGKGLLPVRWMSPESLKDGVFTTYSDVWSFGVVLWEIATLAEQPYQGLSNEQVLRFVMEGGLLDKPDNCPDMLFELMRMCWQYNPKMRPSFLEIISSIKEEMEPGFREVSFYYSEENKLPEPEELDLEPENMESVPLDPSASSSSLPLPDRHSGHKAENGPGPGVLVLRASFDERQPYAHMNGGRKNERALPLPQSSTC

[5] = target: Insulin-like growth factor 1 receptor (Homo sapiens) (UniProt P08069); conditions: at 10 µM
[6] = target: T3, Inhibitor of nuclear factor kappa-B kinase subunit alpha (Homo sapiens) (UniProt O15111); conditions: at 1 µM
T3 sequence (whole entry): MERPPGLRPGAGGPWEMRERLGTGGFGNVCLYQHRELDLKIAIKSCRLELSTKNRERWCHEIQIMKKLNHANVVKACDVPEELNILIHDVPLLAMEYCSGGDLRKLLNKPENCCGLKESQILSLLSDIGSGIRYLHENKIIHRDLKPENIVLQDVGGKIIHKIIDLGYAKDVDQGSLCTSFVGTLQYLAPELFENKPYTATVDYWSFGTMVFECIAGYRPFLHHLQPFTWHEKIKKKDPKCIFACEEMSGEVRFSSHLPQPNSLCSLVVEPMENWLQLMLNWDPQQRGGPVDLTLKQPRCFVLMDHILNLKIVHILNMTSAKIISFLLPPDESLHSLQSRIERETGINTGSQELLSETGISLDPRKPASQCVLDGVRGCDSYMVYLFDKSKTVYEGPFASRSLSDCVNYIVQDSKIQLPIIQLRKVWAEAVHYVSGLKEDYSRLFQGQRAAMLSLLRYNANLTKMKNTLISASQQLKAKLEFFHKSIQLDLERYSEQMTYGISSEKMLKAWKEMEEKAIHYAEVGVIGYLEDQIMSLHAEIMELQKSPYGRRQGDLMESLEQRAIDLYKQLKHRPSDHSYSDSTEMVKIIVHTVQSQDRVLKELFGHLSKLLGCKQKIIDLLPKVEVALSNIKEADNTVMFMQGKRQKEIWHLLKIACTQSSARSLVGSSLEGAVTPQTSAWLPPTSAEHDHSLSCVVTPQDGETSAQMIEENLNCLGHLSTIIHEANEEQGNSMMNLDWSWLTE

[7] = target: T3, Inhibitor of nuclear factor kappa-B kinase subunit alpha (Homo sapiens); conditions: at 10 µM
[8] = target: T4, Inhibitor of nuclear factor kappa-B kinase subunit beta (Homo sapiens) (UniProt O14920); conditions: at 1 µM
T4 sequence (whole entry): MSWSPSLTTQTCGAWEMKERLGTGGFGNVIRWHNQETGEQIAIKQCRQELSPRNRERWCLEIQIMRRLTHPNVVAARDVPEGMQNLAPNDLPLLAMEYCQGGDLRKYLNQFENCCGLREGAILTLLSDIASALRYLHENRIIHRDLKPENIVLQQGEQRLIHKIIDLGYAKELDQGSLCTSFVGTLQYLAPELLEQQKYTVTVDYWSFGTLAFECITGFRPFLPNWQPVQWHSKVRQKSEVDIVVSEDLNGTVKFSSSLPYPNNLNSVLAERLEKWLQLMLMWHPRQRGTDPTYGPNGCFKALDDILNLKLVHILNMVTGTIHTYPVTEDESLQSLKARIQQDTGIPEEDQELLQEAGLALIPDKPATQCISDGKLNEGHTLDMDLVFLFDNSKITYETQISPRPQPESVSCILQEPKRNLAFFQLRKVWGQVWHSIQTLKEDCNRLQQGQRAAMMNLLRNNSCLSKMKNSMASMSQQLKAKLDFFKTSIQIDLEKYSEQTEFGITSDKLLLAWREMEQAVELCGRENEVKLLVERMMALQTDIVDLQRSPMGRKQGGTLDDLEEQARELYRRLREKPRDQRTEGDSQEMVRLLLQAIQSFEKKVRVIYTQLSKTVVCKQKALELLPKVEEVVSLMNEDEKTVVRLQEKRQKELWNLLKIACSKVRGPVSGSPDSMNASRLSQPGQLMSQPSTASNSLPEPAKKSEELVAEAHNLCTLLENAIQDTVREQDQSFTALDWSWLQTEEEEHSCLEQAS

[9] = target: T4, Inhibitor of nuclear factor kappa-B kinase subunit beta (Homo sapiens); conditions: at 10 µM
[10] = target: Insulin receptor (Homo sapiens) (UniProt P06213); conditions: at 1 µM
Insulin receptor (Homo sapiens), sequence (P06213 28-758 limits assumed): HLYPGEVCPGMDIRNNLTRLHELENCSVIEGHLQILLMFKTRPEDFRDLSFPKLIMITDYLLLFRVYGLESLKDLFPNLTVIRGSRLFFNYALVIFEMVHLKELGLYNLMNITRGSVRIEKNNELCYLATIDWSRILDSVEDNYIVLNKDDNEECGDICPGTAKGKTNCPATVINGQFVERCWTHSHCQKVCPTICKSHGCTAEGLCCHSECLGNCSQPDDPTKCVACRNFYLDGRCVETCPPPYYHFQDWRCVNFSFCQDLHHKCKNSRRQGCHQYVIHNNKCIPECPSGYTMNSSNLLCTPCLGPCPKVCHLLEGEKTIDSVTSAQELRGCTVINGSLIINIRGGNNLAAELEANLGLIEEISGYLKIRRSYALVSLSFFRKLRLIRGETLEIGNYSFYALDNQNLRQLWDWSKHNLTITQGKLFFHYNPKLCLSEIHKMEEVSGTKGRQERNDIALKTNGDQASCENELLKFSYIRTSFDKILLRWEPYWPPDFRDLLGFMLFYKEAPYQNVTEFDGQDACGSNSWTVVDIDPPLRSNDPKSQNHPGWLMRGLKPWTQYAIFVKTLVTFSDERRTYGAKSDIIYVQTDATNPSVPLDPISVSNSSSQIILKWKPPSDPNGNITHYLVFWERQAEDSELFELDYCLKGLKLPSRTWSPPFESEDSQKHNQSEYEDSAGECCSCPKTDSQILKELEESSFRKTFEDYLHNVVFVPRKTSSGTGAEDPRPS
Insulin receptor (Homo sapiens), sequence (P06213 763-1382 limits assumed): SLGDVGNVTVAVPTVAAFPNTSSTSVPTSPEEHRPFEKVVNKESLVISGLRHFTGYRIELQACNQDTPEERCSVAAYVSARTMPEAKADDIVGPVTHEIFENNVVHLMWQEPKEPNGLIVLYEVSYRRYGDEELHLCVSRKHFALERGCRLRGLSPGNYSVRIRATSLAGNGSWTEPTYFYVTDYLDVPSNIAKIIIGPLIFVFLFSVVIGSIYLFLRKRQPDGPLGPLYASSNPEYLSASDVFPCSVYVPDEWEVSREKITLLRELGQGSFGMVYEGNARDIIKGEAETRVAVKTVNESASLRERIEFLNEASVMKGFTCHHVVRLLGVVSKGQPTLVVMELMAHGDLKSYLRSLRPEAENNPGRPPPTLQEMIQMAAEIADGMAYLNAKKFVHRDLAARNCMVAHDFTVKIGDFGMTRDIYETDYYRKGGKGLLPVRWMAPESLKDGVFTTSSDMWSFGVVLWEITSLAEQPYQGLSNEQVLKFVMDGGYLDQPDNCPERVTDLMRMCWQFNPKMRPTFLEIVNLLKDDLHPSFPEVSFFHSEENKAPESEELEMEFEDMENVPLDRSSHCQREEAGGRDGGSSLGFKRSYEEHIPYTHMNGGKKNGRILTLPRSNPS

## Cc1nc(-c2ccccc2)c(-c2ccncc2)o1
[1]
  residual activity: 88%
[2]
  residual activity: 116%
[3]
  residual activity: 100%
[4]
  residual activity: 107%
[5]
  residual activity: 116%
[6]
  residual activity: 109%
[7]
  residual activity: 101%
[8]
  residual activity: 109%
[9]
  residual activity: 82%
[10]
  residual activity: 117%

From ChEMBL document CHEMBL2218924, “A broad activity screen in support of a chemogenomic map for kinase signalling research and drug discovery” (Biochem J, 2013)
